# Test results from PubChem BioAssay (Tox21).
# Several values for one entry are separate records, joined by “and”; a condition that tells them apart may be missing. Equal values may be shown once. Results filed as inconclusive are left out. Entries that show only a call come without a potency. Where a structure was tested more than once in an assay, its records may differ in their call. Activity calls are given as the source filed them. Calls come from the whole dose curve; as a rule, active = well fitted curve in the direction sought with a large enough effect in the repeat runs; inconclusive = weak or mixed curves; inactive = no such curve, though single readings can be large; an effect the other way counts as inactive or inconclusive.
# What was measured:
# [1] = A CellTox Green Cytotoxicity Assay to monitor cytotoxicity in HEK293 cells - 40 hour (AID 1224871); note: nearly all actives have a fitted effect of over 45% in size; note: potency is the fitted concentration of half-maximal effect
# Summary of the method: (§1)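 Nonlytic real-time cytotoxicity: HEK293 + CellTox Green reagent plated, 5 h preincubation, pintool compound addition (23 nL in DMSO), 37 C for 40 h, fluorescence measured at successive time points.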
# [2] = qHTS RealTime-Glo MT Cell Viability Assay in HEK293 cells - 16 hour (AID 1224872); note: nearly all actives have a fitted effect of over 50% in size; note: potency is the fitted concentration of half-maximal effect
# Summary of the method: (§2)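 Viability tracked continuously by luminescence as live cells reduce a prosubstrate for NanoLuc; HEK293 cells preincubated 5 h, compound-treated at 37 C, and read at 0, 8, 16, 24, 32 and 40 h.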
# [3] = qHTS RealTime-Glo MT Cell Viability Assay in HEK293 cells - 40 hour (AID 1224874); conditions: RealTime-Glo luminescence; max response: stronger effect = lower value; note: nearly all actives have a fitted effect of over 50% in size; note: potency is the fitted concentration of half-maximal effect
# Summary of the method: (§3)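 Cells were seeded together with NanoLuc luciferase and a prosubstrate that viable cells reduce to a luciferase substrate. After a 5 h incubation at 37 C/5% CO2, compounds were added and luminescence was measured repeatedly during 40 h of treatment.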
# [4] = A CellTox Green Cytotoxicity Assay to monitor cytotoxicity in HEK293 cells - 24 hour (AID 1224875); note: nearly all actives have a fitted effect of over 45% in size; note: potency is the fitted concentration of half-maximal effect
# Summary of the method: as §1
# [5] = A CellTox Green Cytotoxicity Assay to monitor cytotoxicity in HepG2 cells - 16 hour (AID 1224876); note: nearly all actives have a fitted effect of over 45% in size; note: potency is the fitted concentration of half-maximal effect
# Summary of the method: (§4)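 Read-out is fluorescence of a cyanine dye excluded from live cells that stains DNA of dead HepG2 cells, with signal proportional to cytotoxicity. Plates were read at 0, 8, 16, 24, 32 and 40 h after compound addition.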
# [6] = qHTS RealTime-Glo MT Cell Viability Assay in HepG2 cells - 32 hour (AID 1224877); note: nearly all actives have a fitted effect of over 55% in size
# Summary of the method: (§5)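 Viability was tracked continuously by NanoLuc luminescence from prosubstrate reduced by living HepG2 cells, at successive time points over 40 h of compound exposure. Cells with reagent were preincubated 5 h at 37 °C before compound addition.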
# [7] = A CellTox Green Cytotoxicity Assay to monitor cytotoxicity in HepG2 cells - 24 hour (AID 1224878); note: nearly all actives have a fitted effect of over 45% in size; note: potency is the fitted concentration of half-maximal effect
# Summary of the method: as §4
# [8] = A CellTox Green Cytotoxicity Assay to monitor cytotoxicity in HepG2 cells - 40 hour (AID 1224879); note: nearly all actives have a fitted effect of over 40% in size; note: potency is the fitted concentration of half-maximal effect
# Summary of the method: as §4
# [9] = qHTS RealTime-Glo MT Cell Viability Assay in HEK293 cells - 0 hour (AID 1224880)
# Summary of the method: as §3
# [10] = A CellTox Green Cytotoxicity Assay to monitor cytotoxicity in HEK293 cells - 32 hour (AID 1224881); note: nearly all actives have a fitted effect of over 40% in size; note: potency is the fitted concentration of half-maximal effect
# Summary of the method: as §1
# [11] = A CellTox Green Cytotoxicity Assay to monitor cytotoxicity in HepG2 cells - 0 hour (AID 1224882); note: nearly all actives have a fitted effect of over 35% in size
# Summary of the method: as §4
# [12] = A CellTox Green Cytotoxicity Assay to monitor cytotoxicity in HEK293 cells - 8 hour (AID 1224884); note: nearly all actives have a fitted effect of over 35% in size; note: potency is the fitted concentration of half-maximal effect
# Summary of the method: as §1
# [13] = qHTS RealTime-Glo MT Cell Viability Assay in HepG2 cells - 16 hour (AID 1224885); note: nearly all actives have a fitted effect of over 50% in size
# Summary of the method: as §5
# [14] = qHTS RealTime-Glo MT Cell Viability Assay in HEK293 cells - 24 hour (AID 1224886); note: nearly all actives have a fitted effect of over 50% in size; note: potency is the fitted concentration of half-maximal effect
# Summary of the method: as §2
# [15] = qHTS RealTime-Glo MT Cell Viability Assay in HEK293 cells - 8 hour (AID 1224887); note: nearly all actives have a fitted effect of over 50% in size; note: potency is the fitted concentration of half-maximal effect
# Summary of the method: as §3
# [16] = A CellTox Green Cytotoxicity Assay to monitor cytotoxicity in HEK293 cells - 16 hour (AID 1224888); note: nearly all actives have a fitted effect of over 35% in size
# Summary of the method: as §1
# [17] = A CellTox Green Cytotoxicity Assay to monitor cytotoxicity in HepG2 cells - 8 hour (AID 1224890); note: nearly all actives have a fitted effect of over 45% in size
# Summary of the method: as §4
# [18] = qHTS RealTime-Glo MT Cell Viability Assay in HepG2 cells - 0 hour (AID 1224889); note: nearly all actives have a fitted effect of over 50% in size
# Summary of the method: as §5
# [19] = qHTS RealTime-Glo MT Cell Viability Assay in HepG2 cells - 8 hour (AID 1224873); note: nearly all actives have a fitted effect of over 55% in size; note: potency is the fitted concentration of half-maximal effect
# Summary of the method: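 HepG2 cells (600/well) mixed with RealTime-Glo MT reagent, settled 5 h at 37 C/5% CO2 before compound addition. Nonlytic NanoLuc luminescence from viable-cell prosubstrate reduction read repeatedly during 40 h treatment at 37 C.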
# [20] = A CellTox Green Cytotoxicity Assay to monitor cytotoxicity in HepG2 cells - 32 hour (AID 1224883); note: nearly all actives have a fitted effect of over 50% in size; note: potency is the fitted concentration of half-maximal effect
# Summary of the method: as §4
smiles,measurement,setting,value
CCCN(CCOc1c(Cl)cc(Cl)cc1Cl)C(=O)n1ccnc1,Potency,[1],inactive
same,Potency,[2],22.3 µM (active) and 27.5 µM (active)
same,Potency,[3],19.9 µM (active) and 27.5 µM (active)
same,Potency,[4],inactive
same,Potency,[5],inactive
same,Potency,[6],inactive
same,Potency,[7],inactive
same,Potency,[8],43.6 µM (active)
same,outcome,[9],inactive
same,Potency,[10],inactive
same,Potency,[11],inactive
same,Potency,[12],inactive
same,Potency,[13],inactive
same,Potency,[14],22.3 µM (active) and 27.5 µM (active)
same,Potency,[15],44.6 µM (active) and 27.5 µM (active)
same,Potency,[16],inactive
same,Potency,[17],inactive
O=S(=O)(c1ccccc1)c1ccccc1,Potency,[1],inactive
same,Potency,[2],inactive
same,max response,[3],1.49% (inactive)
same,Potency,[4],inactive
same,Potency,[5],inactive
same,Potency,[6],inactive
same,Potency,[7],inactive
same,Potency,[8],inactive
same,outcome,[9],inactive
same,Potency,[10],inactive
same,Potency,[11],inactive
same,Potency,[12],inactive
same,Potency,[13],inactive
same,Potency,[14],inactive
same,Potency,[15],inactive
same,Potency,[16],inactive
same,outcome,[18],inactive
same,Potency,[17],inactive
CCOc1cccc(C2(N3CCN(c4ccccc4)CC3)CCC(C)CC2)c1 (stereo not drawn),Potency,[1],inactive
same,Potency,[2],inactive
same,max response,[3],-7.17% (inactive)
same,Potency,[4],inactive
same,Potency,[5],inactive
same,Potency,[6],inactive
same,Potency,[7],inactive
same,Potency,[8],inactive
same,outcome,[9],inactive
same,Potency,[10],inactive
same,Potency,[11],inactive
same,Potency,[12],inactive
same,Potency,[13],inactive
same,Potency,[14],inactive
same,Potency,[15],inactive
same,Potency,[16],inactive
same,Potency,[17],inactive
O=C(NC(=O)c1cc(F)c(F)cc1Cl)Nc1cc(F)ccc1N1CCC(C(=O)O)CC1,Potency,[1],inactive
same,Potency,[2],inactive
same,Potency,[19],inactive
same,max response,[3],19.9% (inactive)
same,Potency,[4],inactive
same,Potency,[5],inactive
same,Potency,[6],inactive
same,outcome,[9],inactive
same,Potency,[10],inactive
same,Potency,[20],inactive
same,Potency,[12],inactive
same,Potency,[13],inactive
same,Potency,[14],inactive
same,Potency,[15],inactive
same,Potency,[16],inactive
CCCCC1C(=O)NC(=O)N(C2CCCCC2)C1=O (stereo not drawn),Potency,[1],inactive
same,Potency,[2],inactive
same,max response,[3],-0.655% (inactive)
same,Potency,[4],inactive
same,Potency,[5],inactive
same,Potency,[6],inactive
same,Potency,[7],inactive
same,Potency,[8],inactive
same,outcome,[9],inactive
same,Potency,[10],inactive
same,Potency,[11],inactive
same,Potency,[20],inactive
same,Potency,[12],inactive
same,Potency,[13],inactive
same,Potency,[16],inactive
same,outcome,[18],inactive
same,Potency,[17],inactive
O=S(=O)(Cl)Cl,Potency,[1],inactive
same,Potency,[2],inactive
same,max response,[3],15.4% (inactive)
same,Potency,[4],inactive
same,Potency,[5],inactive
same,Potency,[6],inactive
same,Potency,[7],inactive
same,Potency,[8],inactive
same,outcome,[9],inactive
same,Potency,[10],inactive
same,Potency,[11],inactive
same,Potency,[20],inactive
same,Potency,[12],inactive
same,Potency,[13],inactive
same,Potency,[15],inactive
same,Potency,[16],inactive
same,outcome,[18],inactive
CCOC(=O)c1cn2nc(OP(=S)(OCC)OCC)cc2nc1C,Potency,[1],inactive
same,Potency,[2],17.4 µM (active)
same,Potency,[3],15.5 µM (active)
same,Potency,[4],inactive
same,Potency,[5],inactive
same,Potency,[6],inactive
same,Potency,[7],inactive
same,Potency,[8],inactive
same,outcome,[9],inactive
same,Potency,[10],inactive
same,Potency,[11],inactive
same,Potency,[20],inactive
same,Potency,[12],inactive
same,Potency,[13],inactive
same,Potency,[14],17.4 µM (active)
same,Potency,[15],17.4 µM (active)
same,Potency,[16],inactive
COc1cc(CC#N)cc(OC)c1OC,Potency,[1],inactive
same,Potency,[2],inactive
same,max response,[3],0.767% (inactive)
same,Potency,[4],inactive
same,Potency,[5],inactive
same,Potency,[6],inactive
same,Potency,[7],inactive
same,Potency,[8],inactive
same,outcome,[9],inactive
same,Potency,[10],inactive
same,Potency,[11],inactive
same,Potency,[20],inactive
same,Potency,[12],inactive
same,Potency,[13],inactive
same,Potency,[14],inactive
same,Potency,[15],inactive
same,Potency,[16],inactive
same,outcome,[18],inactive
C[Si](Cn1cncn1)(c1ccc(F)cc1)c1ccc(F)cc1,Potency,[1],54.9 µM (active)
same,Potency,[2],40.2 µM (active) and 21.9 µM (active)
same,Potency,[3],25.4 µM (active) and 21.9 µM (active)
same,Potency,[4],inactive
same,Potency,[5],50.6 µM (active) and inactive
same,Potency,[6],inactive
same,Potency,[7],50.6 µM (active)
same,Potency,[8],50.6 µM (active) and 49 µM (active)
same,outcome,[9],inactive
same,Potency,[10],inactive and 54.9 µM (active)
same,Potency,[11],inactive
same,Potency,[20],50.6 µM (active) and 49 µM (active)
same,Potency,[12],inactive
same,Potency,[13],inactive
same,Potency,[16],inactive
same,outcome,[18],inactive
CCC(C)(C)c1ccc(O)c(C(C)(C)CC)c1,Potency,[1],43.2 µM (active) and 15.5 µM (active)
same,Potency,[2],43.2 µM (active)
same,Potency,[3],43.2 µM (active)
same,max response,[3],-21.8% (inactive)
same,Potency,[4],43.2 µM (active) and 17.4 µM (active)
same,Potency,[5],24.3 µM (active)
same,Potency,[6],inactive
same,Potency,[7],34.3 µM (active)
same,Potency,[8],38.5 µM (active)
same,outcome,[9],inactive
same,Potency,[10],48.5 µM (active) and 13.8 µM (active)
same,Potency,[11],inactive
same,Potency,[12],48.5 µM (active) and inactive
same,Potency,[14],43.2 µM (active)
same,Potency,[15],24.3 µM (active)
same,outcome,[18],inactive
O=C(O)C(Cl)(Cl)Br,Potency,[1],inactive
same,Potency,[2],inactive
same,Potency,[19],inactive
same,max response,[3],0.585% (inactive)
same,Potency,[5],inactive
same,Potency,[6],inactive
same,Potency,[7],inactive
same,Potency,[8],inactive
same,outcome,[9],inactive
same,Potency,[10],inactive
same,Potency,[11],inactive
same,Potency,[12],inactive
same,Potency,[13],inactive
same,Potency,[14],inactive
same,Potency,[15],inactive
same,outcome,[18],inactive
same,Potency,[17],inactive
CON(C)C(=O)Nc1ccc(Cl)cc1,Potency,[1],inactive
same,Potency,[2],inactive
same,max response,[3],-13.1% (inactive)
same,Potency,[4],inactive
same,Potency,[5],inactive
same,Potency,[6],inactive
same,Potency,[7],inactive
same,Potency,[8],inactive
same,outcome,[9],inactive
same,Potency,[10],inactive
same,Potency,[11],inactive
same,Potency,[20],inactive
same,Potency,[12],inactive
same,Potency,[13],inactive
same,Potency,[14],inactive
same,Potency,[16],inactive
same,Potency,[17],inactive
CC(C)[C@@H](C(=O)O[C@@H](C#N)c1cccc(Oc2ccccc2)c1)c1ccc(Cl)cc1,Potency,[1],inactive
same,Potency,[2],24.9 µM (active)
same,Potency,[19],49.7 µM (active) and inactive
same,Potency,[4],inactive
same,Potency,[5],inactive
same,Potency,[6],inactive
same,Potency,[7],inactive
same,Potency,[8],inactive
same,outcome,[9],inactive
same,Potency,[10],inactive
same,Potency,[11],inactive
same,Potency,[20],inactive
same,Potency,[12],inactive
same,Potency,[13],inactive
same,Potency,[16],inactive
same,outcome,[18],inactive
